High-throughput results: PubChem BioAssay, several laboratories
Sampled rows, rich in hits. Any-hit rate of the full collection: about 3.7%.
PfHsp90 yeast 2 – inhibits growth of yeast expressing Plasmodium falciparum Hsp90; inhibition, % at 9.4 µM; actives 0.32% (n = 310,000); S. cerevisiae expressing PfHsp90, BacTiter-Glo ATP, 48 h; yeast lacking PDR1 and PDR3 efflux regulators;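 active = every replicate shows inhibition above about 80%, whatever the replicate mean, limit read from the data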;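 also: 0% = DMSO neutral controls and 100% = 20 µM radicicol positive controls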
tim23-1 inh – growth inhibitors of tim23-1 mutant yeast. actives 1.3% (n = 330,000). S. cerevisiae tim23-1 growth, BacTiter-Glo luminescence, 24 h. inhibition, % at 20 µM;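 active = growth inhibition of the mutant yeast at or above 50%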;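 also: temperature-sensitive mutant grown at 25 °C; plate controls were DMSO-treated mutant yeast for no effect and medium wells lacking yeast for full effect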
tim10-1 inh – tim10-1 yeast growth inhibition; S. cerevisiae tim10-1 ts strain growth, BacTiter-Glo, 24 h; inhibition, % at 20 µM; actives 2.2% (n = 330,000); AID 463190;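 active = inhibition of at least 40%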;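 also: mutant grown at 25 °C; 0% = DMSO wells with yeast and 100% = wells holding no yeast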
V-ATPase pHluor – yeast V-ATPase proton transport regulation by pHLuorin; S. cerevisiae, pHLuorin cytosolic pH fluorescence; response, % at 10 µM; actives 0.37% (n = 350,000); AID 504577; in the data active = response mostly above about 7.3%, no sharp cut-off; inactive = mostly below about 5.4%; also: actives read high
TIM10 inh – growth inhibitors of TIM10 yeast strain; S. cerevisiae TIM10 strain growth, BacTiter-Glo luminescence, 24 h; inhibition, % at 10 µM; actives 1.4% (n = 330,000); AID 463195;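 active = inhibition of 40% or more at the single tested concentration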;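 also: wild-type TIM10 isogenic control strain grown at permissive 25 °C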
tim10-1 conf – tim10-1 yeast growth inhibition, confirmed; shares compounds with tim10-1 inh; S. cerevisiae tim10-1 ts strain growth, BacTiter-Glo, 24 h; inhibition, % at 20 µM; actives 56% (n = 7,400); AID 463213;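 active = inhibition of yeast growth at or above a set limit in either of two repeat tests at 20 µM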;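 also: tim10-1 mutant grown at permissive 25 °C to find synthetic lethal compounds; 0% = DMSO yeast wells and 100% = medium wells without yeast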
Starred values were filed as active, the others as inactive; x = no result shown; ! = not confirmed by another sample.

SMILES	PfHsp90 yeast 2	tim23-1 inh	tim10-1 inh	V-ATPase pHluor	TIM10 inh	tim10-1 conf
O=C(CSC(=S)N1CCCCC1)N1N=CCC1c1ccccc1 (stereo unspecified)	-35	38	41*	-3	-9	32*
CCNC(=S)N/N=C(\C)c1cc2ccccc2o1	0	22	19	0	2	x
COc1cccc(Nc2nc(C)nc3c2oc2ccccc23)c1	-22	34	43*	3	24	29
Cc1ccc(N(CC(=O)N2CCN(c3ccc(F)cc3)CC2)S(=O)(=O)c2c(C)noc2C)cc1	-8	32	41*	-2	14	8
CCn1c(SCC(=O)Nc2ccc(Cl)cc2)nc2nc3c(cc2c1=O)CCCC3	0	-3	9	1	11	x
CCCCN1CN(S(=O)(=O)c2ccc(OC)cc2)c2nc3ccccc3nc21	-31	42	46*	0	22	12
COC1=C(Nc2ccc(OC)cc2)C(=O)C(OC)=C(Nc2ccc(OC)cc2)C1=O	x	x	x	0	x	x
COc1ccccc1NC(=O)COc1coc(CN2CCN(c3ccccc3)CC2)cc1=O	0	12	3	-4	9	x
O=C(COc1ccc(F)cc1)Nc1nc(-c2ccccn2)cs1	-11	41	22	-4	-6	x
Cc1ccc(-c2nn(CCC#N)cc2C=C(C#N)C#N)cc1	-2	25	45*	-1	21	23
CC1/C(=N/O)CC(c2ccccc2)NC1c1ccccc1 (stereo unspecified)	-5	-23	7	0	-15	x
COc1ccc(C(=O)Nc2ccc3c(c2)C(=O)c2ccccc2C3=O)cc1OC	27	-2	-7	-1	5	x
COc1ccccc1OCC(=O)Nc1cc(C(F)(F)F)ccc1-n1cncn1	x	24	7	-3	-2	x
Brc1ccc(C2Nc3cccc4cccc(c34)N2)o1	14	46	42*	-2	32	29*
COc1ccc(OC)c(NC(=O)CSc2nc(=O)n(CCN3CCOCC3)c3c2CCCC3)c1	32	16	4	2	9	x
CC(=O)Oc1ccc(C(=O)Nc2ccc(S(=O)(=O)NCC3CCCO3)cc2)cc1 (stereo unspecified)	-6	-4	-1	0	1	x
Cc1ccccc1-n1c(SCC(=O)Nc2ccccc2)nc2nc3c(cc2c1=O)CCCC3	2	25	44*	0	23	10
CCC(=O)N1CCc2cc(Br)cc(S(=O)(=O)CCC(=O)N(CC)CC)c21	22	2	5	-1	6	x
Cn1c(CSc2nnc(SCc3ccccc3)s2)nc2ccccc21	-4	41	56*	-4	37	42*
CCN1C(=O)/C(=C/c2c(C)nn(C)c2C)SC1=S	x	45	55*	-6	25	44*
COc1cc(OC)c(C(=O)C=Cc2ccc(OC)c(OC)c2)c(OC)c1	x	x	x	0	x	x
CCCCSc1nsc(NC(C)=O)n1	x	17	12	2	13	x
COc1ccc2c(c1)CC/C(=C\c1ccc(OC)c(Cn3nc(C)cc3C)c1)C2=O	x	13	40*	-4	14	11
c1ccc(C2OCCN2c2ccccc2)cc1 (stereo unspecified)	11	x	x	2	x	x
COc1ccc(C(=O)NCC(=O)NCc2ccncc2)cc1	-7	-5	5	-1	-2	x
SMILES	PfHsp90 yeast 2	tim23-1 inh	tim10-1 inh	V-ATPase pHluor	TIM10 inh	tim10-1 conf
CCCN(CCC)CCNS(=O)(=O)c1ccc2c(c1)CCN2C(=O)C1CCC1	4	13	9	-1	10	x
Cc1nn(Cc2ccc(Cl)cc2)c(C)c1NC(=O)c1ccc([N+](=O)[O-])cc1	-33	40	53*	0	16	41*
Cc1ccc(N2C(=O)c3ccc(N)cc3C2=O)cc1	x	23	32	4	4	x
OCc1ccc(-c2nn(Cc3ccccc3)c3ccccc23)o1	-8	44	40*	1	3	30*
O=C(c1ccc2c(c1)OCO2)N1CCC2(CC1)Oc1ccc(F)cc1C(=O)C21CC(c2ccccc2)=NO1 (stereo unspecified)	-6	-2	42*	0	-12	34*
C=CCc1cccc(CNc2ccc(Br)cc2)c1O	-8	37	43*	3	35	64*
CC(=O)OCCCNc1cc(Sc2ccc(C)cc2)c2nonc2c1[N+](=O)[O-]	12	-8	-19	-17	-4	x
c1ccc2c(c1)ccc1nnc(SCc3ccc4c(c3)OCO4)n12	25	40	42*	4	5	20
O=C1Nc2cc(C(=O)N3CCN(c4ccccn4)CC3)ccc2S/C1=C\c1ccccc1	-8	42	42*	-1	30	-8
CC(C)(C)n1nnnc1C(c1cccs1)N(Cc1cccnc1)Cc1ccccc1Cl (stereo unspecified)	-9	46	36	-4	34	x
CCCC1CCC(C(=O)Nn2c(C)nc3ccccc3c2=O)CC1 (stereo unspecified)	39	29	47*	-1	9	-8
N#CCCN(Cc1ccccc1)C(=S)NC(=O)c1ccccc1	-16	33	40*	2	38	28
Cc1cc(C(=O)Cn2nc(C(=O)O)c3ccccc3c2=O)c(C)n1-c1ccccc1	-14	30	42*	4	19	18
CCN(CC)C(=S)NC(=O)c1ccc(Cl)cc1Cl	2	38	21	2	2	x
Cc1ccc(CNC(=O)CNC(=S)N(Cc2ccccc2)Cc2ccccc2F)cc1	17	x	x	-1	x	x
N#Cc1cccc(NC(=O)CSc2cccc[n+]2[O-])c1	25	-7	-20	9	-3	x
BrC(=C\c1ccccc1)/C=N/Nc1nc2ccccc2[nH]1	31	44	54*	-3	36	32*
C=CCN1C=CC(=O)[C@@H](OC(=O)Nc2ccc(Br)cc2)[C@H]1c1ccccc1Br	3	x	x	1	x	x
FC(F)Oc1ccc(/C=N/c2c(-c3ccc(OC(F)F)cc3)nc3n2CCS3)cc1	0	9	47*	-1	6	24
COc1ccc(C(C#N)CC(=O)c2ccc(OCc3ccccc3)c(OC)c2)cc1OC (stereo unspecified)	x	x	x	5	x	x
Cc1ccc(C)c(NC(=S)N2CCN(c3ccccn3)CC2)c1	1	14	-1	1	12	x
CC1CCN(c2ccc(S(=O)(=O)N3CCC(C)CC3)cc2N)CC1	-2	38	41*	1	19	30
Cc1ccc(C2=NC(=O)/C(=C/c3cc(O)c(O)c(Br)c3)S2)cc1	-11	32	-8	-2	-38	x
C/C(=N\NC(=S)Nc1cccc(C)c1)c1cc2ccccc2o1	-17	35	47*	-2	37	39*
Nc1ncnc(Oc2cccc(C(F)(F)F)c2)c1[N+](=O)[O-]	14	43	43*	-3	10	27
Cc1cccc(C(=O)O/N=C2\CCCc3ccccc32)c1	17	18	44*	3	23	36*
